High-throughput results from PubChem.
Many of the other results were omitted from the sample, so hits are more common in it than they were.
HT1080NT lethal: kills 2HG-producing HT-1080-NT fibrosarcoma cells; Potency, µM (series often up to 46.1 µM), without a hit: at the highest dose activity, negative = less viability, usual class: cytotoxic; HT-1080-NT fibrosarcoma viability, CellTiter-Glo ATP luminescence, 48 h; 360,000 tested, 1.6% active; AID 686970;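 note: NT is the 2HG producing partner of a matched IDH1 knockdown line; potency is the fitted concentration of half-maximal effect; 0% = DMSO-treated cells and -100% = media-only wells without cells; nearly all actives have a fitted effect of over 55% in size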
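Viability by CellTiter-Glo luminescence after 48 h compound exposure at 37C of HT-1080-NT cells (750/well, RPMI, 5% FBS). % activity scaled between DMSO wells and medium-only wells, then curve-fitted and categorized by curve class.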
IL1B secr inh: inhibitors of inflammasome signaling (IL-1 beta secretion); AID 743279; activity change, % at 57.5 µM; 360,000 tested, 4.7% active; THP-1 LPS/ATP IL-1B secretion, AlphaLISA, 16 h; stronger effect = lower value; in the data active = activity change below about -50%; inconclusive = mostly about -30% to -49%
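THP-1 cells pretreated 1 hr with compounds (up to 57.5 uM final), then stimulated with LPS (250 ng/mL final) plus ATP (1.25 mM final); secreted IL-1B measured by AlphaLISA after 16 hr, decreased signal indicating inhibition.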
DT40 TDP1 CPT: growth inhibition of DT40 Tdp1-/-;hTDP1 cells with camptothecin (screen for TDP1 inhibitors) | 420,000 tested, 12% active | Potency, µM (series often up to 46.2 µM), inactives show top-dose activity change, negative = growth inhibition, usual class: inhibitors | chicken DT40 Tdp1-/-;hTDP1 cells + 20 nM CPT, ATP luminescence, 48 h; note: potency is the fitted concentration of half-maximal effect; nearly all actives have a fitted effect of over 55% in size
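Chicken DT40 Tdp1-/- cells complemented with human TDP1, 400 cells/well, exposed to compounds plus 20 nM camptothecin for at least 48 h at 37 C; viability read as ATP content by CellTiter-Glo luminescence.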
HT1080 IDH1KD tx: kills HT-1080 cells with IDH1 knockdown; HT-1080 IDH1 knockdown viability, ATP luminescence, 48 h; 360,000 tested, 2% active; Potency, µM (titrated, usually from 46.1 µM), for the others: at the highest dose activity, negative = toxicity, most hits filed as cytotoxic;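 note: potency is the fitted concentration of half-maximal effect; 0% = DMSO wells and -100% = cell-free medium wells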
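Viability of IDH1-knockdown HT-1080 fibrosarcoma cells was assessed by CellTiter-Glo after 48 h at 37 °C with titrated compound; concentration-effect curves were classified by fit quality and response size.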
12-LOX inh: inhibitors of human 12S-lipoxygenase ALOX12. P18054. purified 12hLO, xylenol orange hydroperoxide absorbance. Potency, µM (doses to about 108 µM), inactives show top-dose activity change, negative = inhibition, usual class: inhibitors. 580,000 tested, 1.1% active; note: potency is the fitted concentration of half-maximal effect
Target sequence (P18054 whole entry, looked up): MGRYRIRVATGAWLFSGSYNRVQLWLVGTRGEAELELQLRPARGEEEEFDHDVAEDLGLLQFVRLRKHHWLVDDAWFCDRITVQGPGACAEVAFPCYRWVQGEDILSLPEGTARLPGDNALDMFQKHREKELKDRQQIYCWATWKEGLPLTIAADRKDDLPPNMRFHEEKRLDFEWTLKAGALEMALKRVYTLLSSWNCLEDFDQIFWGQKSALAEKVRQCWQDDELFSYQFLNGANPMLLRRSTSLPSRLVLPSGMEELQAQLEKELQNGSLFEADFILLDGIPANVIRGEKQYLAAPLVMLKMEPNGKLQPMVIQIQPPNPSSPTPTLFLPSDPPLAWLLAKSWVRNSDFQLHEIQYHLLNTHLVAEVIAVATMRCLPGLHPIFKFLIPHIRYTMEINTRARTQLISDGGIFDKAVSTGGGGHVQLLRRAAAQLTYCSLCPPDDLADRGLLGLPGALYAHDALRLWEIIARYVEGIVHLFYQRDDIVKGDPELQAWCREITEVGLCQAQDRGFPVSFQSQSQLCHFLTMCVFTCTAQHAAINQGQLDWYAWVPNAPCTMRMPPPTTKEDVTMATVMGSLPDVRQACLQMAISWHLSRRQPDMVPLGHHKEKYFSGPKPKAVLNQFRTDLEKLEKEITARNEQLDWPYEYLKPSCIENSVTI
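Hydroperoxide product was detected by ferrous iron/xylenol orange as the 573 to 405 nm absorbance ratio. Arachidonic acid at 40 uM (final) was turned over for 30 min at room temperature by 150 nM human 12hLO, pH 7.0 Hepes buffer, after 15 min compound preincubation.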
TDP1 cell noCPT: qHTS for Inhibitors of human tyrosyl-DNA phosphodiesterase 1 (TDP1): qHTS in cells in absence of CPT; 420,000 tested, 15% active; Potency, µM (doses to about 46.2 µM), inactives show at the top dose activity change, negative = growth inhibition, hits mostly inhibitors; DT40 Tdp1-/- hTDP1 cells, no CPT, ATP luminescence, 48 h; note: potency is the fitted concentration of half-maximal effect; nearly all actives have a fitted effect of over 55% in size
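Stably hTDP1-transfected Tdp1-null chicken DT40 cells were treated with library compounds minus camptothecin and grown for at least 48 hr at 37 °C, after which cellular ATP was quantified by luminescence.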
Starred values were filed as active, the others as inactive; i = inactive; ? = inconclusive; nt = no result shown. Unless noted, calls come from the whole dose curve; as a rule, active = well fitted curve in the direction sought with a large enough effect; inconclusive = small, poorly fitted or top-dose-only effect, or another doubt; inactive = no such curve, though single readings can be large; an effect the other way counts as inactive or inconclusive. Unless noted, % is set by controls: 0 for no effect and ±100 for the full control effect.

SMILES | HT1080NT lethal | IL1B secr inh | DT40 TDP1 CPT | HT1080 IDH1KD tx | 12-LOX inh | TDP1 cell noCPT
COc1ccccc1NCC(O)COc1ccc(C(C)(C)C)cc1 (configuration not stated) | 16µM* | -106* | 15µM* | 16µM* | ? | 16µM*
O=C(O)c1ccc(/C=C/c2nc3ccccc3c(=O)[nH]2)cc1 | -3% | 52 | -7% | -1% | -8% | -1%
CC(C)Nc1nc(NCCOc2ccccc2Cl)c2sc(-c3ccccc3)cc2n1 | ? | -103* | 6.5µM* | ? | ? | 6.5µM*
CN(C)[C@@H]1CN(C(=O)c2ccc(C#N)cc2)CC[C@]1(O)c1ccccc1 | nt | nt | nt | nt | 41% | nt
Cc1cccc(NC(=O)CCc2c(C)nc3c(c(C)nn3C(C)(C)C)c2C)c1C | nt | nt | ? | nt | -16% | ?
CCCCC(CC)C(=O)Nc1cccc(CC)c1 (configuration not stated) | nt | nt | nt | nt | 9% | nt
COc1ccccc1Cc1nc2ccccc2nc1SCC(=O)NCc1ccco1 | nt | nt | nt | nt | -46% | nt
CC(C)C#Cc1ccc2c(c1)O[C@@H](CN(C)S(=O)(=O)c1cn(C)cn1)[C@@H](C)CN([C@H](C)CO)S2(=O)=O | -3% | -2 | ? | 1% | -5% | ?
CCc1ccc2nc(N(CCCN(C)C)C(=O)c3ccc(S(=O)(=O)N(C)C4CCCCC4)cc3)sc2c1 | ? | -61* | 16µM* | 23µM* | 2% | ?
CCOC(=O)CC1(NC(=O)c2cc(COc3cccc(OC)c3)on2)CCCCC1 | 2% | -22 | 23µM* | -19% | 19% | 10µM*
CC(=O)Nc1ccc(S(=O)(=O)NCc2ccc(C(=O)NCCCN3CCC(C)CC3)cc2)cc1 | 2% | -4 | -3% | -2% | -1% | 14%
Cc1cc(C)c(NC(=O)c2nn(C(C)C)c(=O)c3ccccc23)c(Cl)c1 | nt | nt | nt | nt | 9% | nt
Cc1nc(N2CCN(C(=O)c3ccco3)CC2)c2c3c(sc2n1)CCC3 | -29% | ? | 16µM* | -29% | ? | 12µM*
CCN1CCC2(CCC1=O)CN(C(=O)CCc1cccnc1)CCN2C (configuration not stated) | nt | nt | nt | nt | 3% | nt
CCOc1ccccc1Nc1sc(C(=O)c2ccccc2)c(N)c1S(=O)(=O)c1ccc(C)cc1 | nt | nt | ? | nt | -12% | 5.8µM*
CC(C)OCCCN1C(=O)c2[nH]nc(-c3ccccc3O)c2C1c1ccccc1F (configuration not stated) | nt | nt | 13µM* | nt | 7% | 13µM*
Cn1ccc2c(-c3cccc4ccccc34)cc3c(c21)C1CCC3C1 (configuration not stated) | -4% | 19 | -51% | -10% | 0% | ?
CC(C)(C)NC(=O)C(c1cccc2ccccc12)n1c(=O)c(-c2ccco2)nc2ccccc21 (configuration not stated) | -12% | 14 | 23µM* | -19% | 45µM* | ?
C=CCn1c(SCc2ccccc2Cl)nnc1-c1sc2nc(C)cc(C)c2c1N | ? | -12 | ? | 12% | 151% | 23µM*
CCOC(=O)C1=C(Nc2ccccc2)CC(C)(O)C(C(=O)OCC)C1c1ccc(Br)cc1 (configuration not stated) | -1% | -27 | ? | -11% | -3% | 16µM*
Cc1c(C(=O)NNC(=O)c2ccccc2O)oc2ccc(Br)cc12 | -30% | 19 | 21µM* | -23% | ? | ?
Cc1ccc(/C=C/c2onc(C)c2S(=O)(=O)N2CCC(C(=O)N3CCN(c4cccc(C)c4)C(C)C3)CC2)cc1 (configuration not stated) | nt | nt | 21µM* | nt | 0% | 12µM*
COC(=O)Cc1ccc(NC(=S)NCc2ccccc2OC)cc1 | 15% | 10 | ? | 16% | ? | ?
Cc1ccc(C(=O)Nc2nc(-c3nnn(-c4cccc(Cl)c4C)c3C)ns2)cc1C | nt | nt | 26µM* | nt | -2% | 18µM*
CCCCNCCCOc1cccc(Cl)c1Cl | ? | -64* | 15µM* | ? | -12% | ?
O=C1NCCCc2c1oc1cc(Br)c(O)c(Br)c21 | -18% | ? | 16µM* | -25% | ? | ?
N#Cc1nc(-c2ccc(S(=O)(=O)N3CCOCC3)cc2)oc1N1CCN(Cc2ccccc2)CC1 | nt | nt | nt | nt | -9% | nt
CSc1ccc(C)c(C(=O)NC2CCCCC2)c1 | nt | nt | nt | nt | 16% | nt
